Test results published in PubChem BioAssay (NCI).
About 79,000 compounds went through this panel and 15% of them were active in at least one assay; those are over-represented in the sample as a whole. A number with no mark means an inactive call. Active and inactive are the calls of the source. No stated cut-off is given here; in the data, active means growth inhibition above about 70%; inactive means the rest.

Experiment: NCI Yeast Anticancer Drug Screen. Data for the bub3 strain (AID 167)
Conditions: S. cerevisiae bub3 mutant strain, at 50.0 µM (retest, dose inferred, filed as 5.0), active compounds read high
Summary of the method: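 Readout: yeast growth inhibition, expressed relative to vehicle-only wells. The test organism is a mutant strain from a panel with lesions in DNA repair or checkpoint genes.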
With `Clc1ccc(-c2nc3ccc(Cl)cc3[nH]2)cc1` the growth inhibition was 96% (active). In the case of `O=C1c2ccccc2NC(=O)C2C1C(c1ccccc1)CC2(O)c1ccccc1` (stereo not given), the growth inhibition is reported as 75% (active). In the case of `COc1ccc(CC2C(=O)NC(C)C(=O)N(C)C3Cc4ccc(cc4)Oc4cc(ccc4O)CC(C(=O)NC(C)C(=O)NC(C)C(=O)N2C)N(C)C3=O)cc1` (stereo not given), the growth inhibition is reported as 64%. In the case of `O=C1c2cccnc2-c2nccc3c2c1nc1cc(Br)ccc13`, the growth inhibition is reported as 98% (active). With `CCN(C(=O)O)c1ccc(/C=C/c2ccnc3ccccc23)cc1` the growth inhibition was 95% (active). With `O=C(/C=C/c1cccc(Cl)c1)c1ccccc1` the growth inhibition was 98% (active). Work on `O.O.O=C(O)C(O)C(O)C(OC1OC(CO)C(O)C(O)C1O)C(O)CO.O=C(O)C(O)C(O)C(OC1OC(CO)C(O)C(O)C1O)C(O)CO.[NH-]C1CCCCC1[NH-].[Pt+2]` (stereo not given) yielded a growth inhibition of -2%. Compound `O=C(N=c1sc2ccccc2s1)N=c1sc2ccccc2s1` has a growth inhibition of 7%. With `Cc1ccsc1/C=N/Nc1ccc2ccccc2n1` the growth inhibition was 95% (active). With `CC(C)(C)C1=NC(=S)SC2=NC(=O)C3(NN21)c1ccccc1-c1ccccc13` the growth inhibition was 72% (active). Compound `COC(=O)c1ccc(OC)cc1` has a growth inhibition of 2%. For `Cc1ccc(/C=C2\CN(C)CC3=C2NC(=S)NC3c2ccc(C)cc2)cc1` (stereo not given), the growth inhibition was 44%. In the case of `O=C1NC(=O)/C(=C/C=C/c2ccccc2)S1`, the growth inhibition is reported as 99% (active). Work on `Nc1ccc(Cc2ccc(N)cc2[N+](=O)[O-])c([N+](=O)[O-])c1` yielded a growth inhibition of -3%. With `COc1ccccc1/C=C\C(=O)c1ccccc1` the growth inhibition was 98% (active). `NNC(=S)NN/C=C(\C=Nc1ccccc1)[N+](=O)[O-]` gave a growth inhibition of 64%. `CCCCCCCCCCCCCCCCCO` showed a growth inhibition of 8%. Compound `COc1cc(C(c2cc3c(cc2O)OCO3)N2CCOCC2)cc(OC)c1OC` (stereo not given) has a growth inhibition of 11%. With `O=C1OCc2cccc3cccc1c23` the growth inhibition was 69%. In the case of `CSC(=S)NNC(C)c1nccc2ccccc12` (stereo not given), the growth inhibition is reported as 97% (active). For `N#Cc1c(Cl)nc2ccccc2c1N=[N+]=[N-]`, the growth inhibition was -15%. For `CC(C)(C)CC(C)(C)c1ccc(OCCSC(=N)N)cc1`, the growth inhibition was 100% (active). With `COC1CCC(O)C(CO)O1` (stereo not given) the growth inhibition was 99% (active). In the case of `CC(=O)N(C1=C(Cl)C(=O)c2ccccc2C1=O)c1ccc(Cl)cc1`, the growth inhibition is reported as 99% (active). With `Cc1nc(N2N=C(c3ccc(Cl)cc3)CCC2=O)sc1[N+](=O)[O-]` the growth inhibition was 88% (active). For `Cn1c2c(c3ccccc31)CCN1C[C@@H]3CCCC[C@H]3C[C@@H]21`, the growth inhibition was 0%. With `Cn1cc(NC(=O)Nc2cc(C(=O)Nc3cc(C(=O)Nc4ccc5cc(S(=O)(=O)O)cc(S(=O)(=O)O)c5c4)n(C)c3)n(C)c2)cc1C(=O)Nc1cc(C(=O)Nc2ccc3cc(S(=O)(=O)O)cc(S(=O)(=O)O)c3c2)n(C)c1` the growth inhibition was 98% (active). Compound `CC(=O)Oc1c(Cl)cc(Cl)cc1C(c1cc(Cl)cc(Cl)c1OC(C)=O)C(Cl)(Cl)Cl` has a growth inhibition of 20%. With `CCCCCc1ccc2cc(C(=O)O)[nH]c2c1` the growth inhibition was 47%. For `C/C(=N/O)c1cc([N+](=O)[O-])c(O)cc1O`, the growth inhibition was 76% (active). In the case of `CCOC(=O)CNC(=O)Sc1ccc(C(C)(C)C)cc1C`, the growth inhibition is reported as 92% (active). In the case of `S=C(N/N=C1\C=Cc2ccccc2C1)N/N=C1\C=Cc2ccccc2C1`, the growth inhibition is reported as 36%. For `Cc1cccc(Nc2c3c(nc4ccccc24)CCCCC3)c1`, the growth inhibition was 92% (active). For `Cc1ccc(NS(=O)(=O)c2ccc(C)cc2)cc1`, the growth inhibition was 90% (active). In the case of `CCOC(=O)C(=CNC(=S)Nc1c(CC)cccc1C(C)(C)C)C(=O)OCC`, the growth inhibition is reported as 58%. For `COC1/C=C/OC2(C)Oc3c(C)c(OC(C)=O)c4c(c3C2=O)C(=O)C=C(NC(=O)/C(C)=C\C=C\C(C)C(O)C(C)C(O)C(C)C(OC(C)=O)C1C)C4=O` (stereo not given), the growth inhibition was 85% (active). For `O=C(O)c1ccc(/C=C2\COc3ccccc3C2=O)cc1`, the growth inhibition was 94% (active). Compound `Cc1c2c(c(C)c3ccncc13)S(=O)(=O)c1ccccc1-2` has a growth inhibition of 33%. For `Oc1c(Cl)cc(Cl)c2cccnc12`, the growth inhibition was 97% (active). With `Cc1ccc(S(=O)(=O)Nc2ccc3c(c2)C(=O)c2ccccc2-3)cc1` the growth inhibition was 94% (active).
